Data as given in article PMC4336329 (PLoS ONE, 2015).
Among all 310,000 compounds or so, about 14,000 (4.5%) showed an effect of 50% or more. The effect is printed as a negative number. The sample holds strong results, similar compounds and a random draw of the others, so the mix is not that of the screen.

molecular target: human ether-à-go-go-related gene (hERG) potassium channel (human, UniProt Q12809); assay: primary screen, population patch clamp on CHO cells stably expressing hERG; higher = less effect of the substance
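Also: peak tail current of the secondary pulse compared with the same well before compound.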

Chain of human ether-à-go-go-related gene (hERG) potassium channel (Q12809 whole entry, looked up): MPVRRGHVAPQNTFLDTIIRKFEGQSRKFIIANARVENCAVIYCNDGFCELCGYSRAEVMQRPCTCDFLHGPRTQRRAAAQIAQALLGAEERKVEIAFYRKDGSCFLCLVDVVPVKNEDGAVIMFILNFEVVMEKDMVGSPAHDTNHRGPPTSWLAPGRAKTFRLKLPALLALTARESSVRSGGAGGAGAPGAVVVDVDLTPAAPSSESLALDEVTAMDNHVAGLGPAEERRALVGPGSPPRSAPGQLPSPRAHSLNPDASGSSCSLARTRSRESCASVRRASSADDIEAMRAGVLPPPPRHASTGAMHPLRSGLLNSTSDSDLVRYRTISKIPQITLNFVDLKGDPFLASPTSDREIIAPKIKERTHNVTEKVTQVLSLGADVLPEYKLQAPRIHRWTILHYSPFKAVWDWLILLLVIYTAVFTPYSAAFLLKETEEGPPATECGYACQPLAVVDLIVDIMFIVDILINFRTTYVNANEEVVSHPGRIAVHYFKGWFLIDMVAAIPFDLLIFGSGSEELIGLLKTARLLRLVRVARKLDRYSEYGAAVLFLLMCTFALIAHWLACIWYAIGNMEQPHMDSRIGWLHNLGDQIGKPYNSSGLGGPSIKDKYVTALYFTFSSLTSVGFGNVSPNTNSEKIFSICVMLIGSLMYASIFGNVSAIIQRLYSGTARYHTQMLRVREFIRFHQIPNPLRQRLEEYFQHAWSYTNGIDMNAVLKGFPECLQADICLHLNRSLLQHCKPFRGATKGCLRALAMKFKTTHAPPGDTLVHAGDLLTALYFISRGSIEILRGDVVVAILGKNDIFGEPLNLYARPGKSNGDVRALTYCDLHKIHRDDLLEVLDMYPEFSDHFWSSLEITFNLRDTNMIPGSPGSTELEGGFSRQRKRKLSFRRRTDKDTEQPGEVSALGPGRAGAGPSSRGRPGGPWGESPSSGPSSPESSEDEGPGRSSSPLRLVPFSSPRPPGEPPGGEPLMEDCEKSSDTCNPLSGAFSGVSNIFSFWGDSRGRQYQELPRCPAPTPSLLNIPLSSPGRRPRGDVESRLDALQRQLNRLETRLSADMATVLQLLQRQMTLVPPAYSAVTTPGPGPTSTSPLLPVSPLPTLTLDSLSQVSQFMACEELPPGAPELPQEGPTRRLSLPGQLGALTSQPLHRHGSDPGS

SMILES | hERG current change (%, negative = inhibition) at 10uM
COc1ccc(NC(=O)C/C(C)=N/NC(=O)CCc2ccccc2)c(OC)c1 | 4.6%
Cc1cc(C(=O)NCCN2C(=O)S/C(=C\c3cccs3)C2=O)ccc1[N+](=O)[O-] | -1.91%
CC1CCC(C(C)C)C(OC(=O)C[n+]2cc(-c3ccc(Cl)cc3)n3c2CCCCC3)C1.[Cl-] (stereo not shown) | -79.4%
CN(C)c1ccc(C(=O)c2ccc(N(C)C)c(N)c2)cc1N | -3.79%
COc1ccc(S(=O)(=O)N2CCCC2)cc1C(=O)O | 30.4%
COc1ccc(S(=O)(=O)N2CCOCC2)cc1NC(=O)CSc1ccc(F)cc1 | -42.6%
CC(C)CN(C(=O)COC(=O)C1CC1)c1c(N)n(Cc2ccccc2)c(=O)[nH]c1=O | 13%
COc1ccc(-c2nc3ccc(C(=O)NCCCN4CCOCC4)cc3nc2-c2ccc(OC)cc2)cc1 | 9.44%
CCCNc1ccc(C(=O)OCC)cc1[N+](=O)[O-] | -6.67%
S=C(NCC1CCCO1)N1CCN(c2ccccc2)CC1 (stereo not shown) | 23.5%
Cn1c(=O)c2c(nc(OCc3cccnc3)n2Cc2c(F)cccc2Cl)n(C)c1=O | 1.03%
CN(CCOc1ccccc1)C(=O)c1cc(S(=O)(=O)N2CCCCC2)ccc1Cl | -42.7%
O=C(C1CCCN(S(=O)(=O)c2ccc(F)cc2)C1)N1CCCCCC1 (stereo not shown) | -24%
Cc1nc(SCC(=O)O)c(C#N)c2c1CCCC2 | -10.9%
COc1ccc(CNCC(O)COc2ccc(C)cc2[N+](=O)[O-])cc1 (stereo not shown) | -71.2%
CCCCCn1c(=NC(=O)c2ccco2)c(C(=O)OCC)cc2c(=O)n3ccccc3nc21 | -73.5%
CCN(CC)S(=O)(=O)c1ccc(-c2nnc(SCc3nnc(-c4ccc(C)cc4)o3)n2CC)cc1 | -55.2%
CCOC(=O)N1CCN(CC(=O)N2c3ccccc3CC2C)CC1.O=C(O)C(=O)O (stereo not shown) | 10.4%
Clc1ccc(-c2noc(/C=C/c3ccccc3)n2)cc1 | 18.2%
O=C(CCN1C(=O)COc2ccccc21)N1CCN(c2ccccc2)CC1 | -15%
c1ccc(CNc2nc(-c3ccccn3)nc3ccccc23)cc1 | -43.5%
Cc1ccc2c(c1)[C@@H]1CN(C)CC[C@@H]1N2S(=O)(=O)c1ccc(F)cc1.Cl | -29.1%

SMILES | hERG current change (%, negative = inhibition) at 10uM
CCn1c(SCC(=O)NCc2ccc3c(c2)OCO3)nnc1-c1ccncc1 | 13%
CCCCCOc1ccc(NC(=O)C(=O)NCC2CCCN2CC)cc1 (stereo not shown) | -77.9%
CC(C)c1cccc(OCCCCN(C)C)c1.O=C(O)C(=O)O | -14.1%
COc1ccc(N2C(=O)NC(=O)/C(=C\c3ccc([N+](=O)[O-])s3)C2=O)cc1 | 13.3%
C=CCN1CC[C@]23c4c5ccc(O)c4O[C@H]2/C(=N/NC(=O)c2ccccc2)CC[C@@]3(O)[C@H]1C5 | -69.1%
COc1ccc(/C=C(/NC(=O)c2ccc(C)cc2)C(=O)NCc2ccncc2)cc1 | -66.2%
CCn1ccnc1CN(C)Cc1nc(CCC(C)C)no1 | 4.23%
COc1ccccc1C(CC(=O)Nc1ccc(C)c(C)c1)c1ccc(OC(C)C)cc1 (stereo not shown) | 10.2%
CC(Sc1nnc(CN2CCCC2)n1Cc1ccccc1)C(=O)Nc1ccccc1 (stereo not shown) | -43.1%
Cc1ccccc1Nc1nc(N)nc(CN2CCN(C(=O)c3ccccc3)CC2)n1 | -37.9%
COc1cccc(-n2cc(CNC(=O)C3CCC(=O)N(C4CC4)C3)cn2)c1 (stereo not shown) | -11%
CCOc1cc(S(=O)(=O)NC2CC(C)(C)NC(C)(C)C2)ccc1F | -9.91%
COc1ccc(NS(=O)(=O)c2cccc(C(=O)NCC(c3ccc(OC)cc3)N3CCOCC3)c2)cc1 (stereo not shown) | -26.1%
O=C(NCC1CCCN1S(=O)(=O)c1cccs1)c1ccc([N+](=O)[O-])cc1 (stereo not shown) | -55.2%
Cc1ccc(N(CC(=O)NCc2ccco2)C(=O)CCC(=O)Nc2nccs2)c(C)c1 | -22.5%
O=C(c1noc2c1CCCC2)N1CCN(c2ccccc2)CC1 | -17.6%
C=CCc1cccc(/C=N/NC(=O)c2ccccc2OC)c1O | 14.1%
CCc1ccccc1NC(=O)CN1CCN(C(=O)C2CCN(C(=O)/C=C/c3ccccc3)CC2)CC1 | -72.9%
O=C(O)c1cccc2c1C(=O)c1ccccc1C2=O | 19.7%
COc1ccc(S(=O)(=O)N2CCOCC2)cc1NC(=O)COc1ncnc2ccccc12 | 6.62%
O=S1(=O)CCN(OCc2ccc(F)cc2Cl)CC1 | 34.4%
